Screening results (PubChem BioAssay)
aGal spleen mod = alpha-galactosidase A (human) modulation; human spleen homogenate, 4MU-alpha-Gal fluorescence, 40 min; Potency, µM (highest dose often 80 µM), for inactives: at the top dose activity change, negative = inhibition, actives largely listed as inhibitors; 240,000 compounds, 0.008% hits; P06280;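 note: potency is the fitted concentration of half-maximal effect; 0% = enzyme with vehicle and -100% = no enzyme basal signal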
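Spleen homogenate 1 ug + cpd (titration) + 4-MU-alpha-D-galactopyranoside 1 mM; 37C 40 min; 50 mM citrate/phosphate pH 5.0, 0.01% Tween-20; stop pH 10; fluorescence 365/440; AC50 via Hill.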
PNC assembly inh = blocks assembly of the perinucleolar compartment. PC3M PTB-GFP, PNC prevalence imaging, 16 h; stronger effect = lower value. AID 2417. activity change (PNC), negative = inhibition, % at 10 µM. 140,000 compounds, 3.1% hits;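 active = readout at or below -70, meaning at least 70% loss of cells showing the perinucleolar compartment, a nuclear body marking cancer cells; inconclusive = readout between -30 and a set limit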;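 note: plate controls were DMSO wells for no effect and camptothecin positive control wells for full effect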
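Compounds are pinned in duplicate onto adhered PC3M cells stably expressing GFP-tagged PTB and incubated 16 h at 37 C. Cells are then fixed, nuclei stained with Hoechst, and PNC-positive cells counted.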
12-hLO inh = 12-hLO (ALOX12) enzyme inhibition | 150,000 compounds, 0.12% hits | purified 12-hLO, xylenol orange hydroperoxide absorbance | AID 1452 | Potency, µM (top dose mostly 57.1 µM), inactives show at the highest dose activity change, negative = inhibition, usual class: inhibitors; note: potency is the fitted concentration of half-maximal effect; nearly all actives have a fitted effect of over 55% in size
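Hydroperoxide output read as Fe(III)-xylenol orange absorbance, 573-to-405 nm ratio, after 30 min reaction with 40 uM arachidonic acid. Enzyme: 150 nM purified human 12hLO, 15 min compound preincubation; 25 mM Hepes pH 7.0, room temperature.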
HPGD inh = blocks human HPGD enzyme activity | purified HPGD, NADH fluorescence kinetic, PGE2 substrate | Potency, µM, without a hit: top-dose activity change, negative = inhibition, actives largely listed as inhibitors | 150,000 compounds, 4.3% hits; active = well fitted inhibition curve with a large enough effect, not every such curve was filed as active; inconclusive = small, poorly fitted or top-dose-only effect, or another doubt; inactive = no such curve, though single readings can be large or run the other way; note: potency is the fitted concentration of half-maximal effect
Target sequence (P15428 whole entry, looked up): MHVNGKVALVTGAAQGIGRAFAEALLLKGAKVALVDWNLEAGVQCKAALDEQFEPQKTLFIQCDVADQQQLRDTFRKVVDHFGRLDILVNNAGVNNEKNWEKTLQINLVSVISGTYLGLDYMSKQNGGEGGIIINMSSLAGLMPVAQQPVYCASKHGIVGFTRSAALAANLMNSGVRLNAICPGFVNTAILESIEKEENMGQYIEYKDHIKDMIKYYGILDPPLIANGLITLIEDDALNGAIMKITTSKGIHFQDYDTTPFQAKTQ
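NADH formation kinetics: reaction with 30 uM PGE2 and 1 mM NAD+ (final), 20 nM enzyme, Tris-HCl pH 8 with Tween 20, after 15 min compound preincubation at room temperature. Fluorescence change, last versus first of five reads.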
GLA inh pH 4.5 = alpha-galactosidase A (human) inhibition, pH 4.5. AID 1467. P06280. purified enzyme, 4-MU-alpha-Gal fluorescence, pH 4.5. activity change, negative = inhibition, % at 105 µM. 230,000 tested, under 10 active;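 note: 0% = full activity with enzyme and -100% = basal without enzyme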
ALDH1A1 inh = blocks purified human ALDH1A1 activity; 220,000 compounds, 7.3% hits; P00352; Purified ALDH1A1, NADH fluorescence, propionaldehyde substrate; Potency, µM (top dose mostly 75.3 µM), without a hit: at the top dose activity, negative = inhibition, most hits filed as inhibitors; AID 1030; active = well fitted inhibition curve with a large enough effect, not every such curve was filed as active; inconclusive = small, poorly fitted or top-dose-only effect, or another doubt; inactive = no such curve, though single readings can be large or run the other way;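 note: potency is the fitted concentration of half-maximal effect; plate controls were no enzyme wells and a reference inhibitor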
Target sequence (P00352 whole entry, looked up): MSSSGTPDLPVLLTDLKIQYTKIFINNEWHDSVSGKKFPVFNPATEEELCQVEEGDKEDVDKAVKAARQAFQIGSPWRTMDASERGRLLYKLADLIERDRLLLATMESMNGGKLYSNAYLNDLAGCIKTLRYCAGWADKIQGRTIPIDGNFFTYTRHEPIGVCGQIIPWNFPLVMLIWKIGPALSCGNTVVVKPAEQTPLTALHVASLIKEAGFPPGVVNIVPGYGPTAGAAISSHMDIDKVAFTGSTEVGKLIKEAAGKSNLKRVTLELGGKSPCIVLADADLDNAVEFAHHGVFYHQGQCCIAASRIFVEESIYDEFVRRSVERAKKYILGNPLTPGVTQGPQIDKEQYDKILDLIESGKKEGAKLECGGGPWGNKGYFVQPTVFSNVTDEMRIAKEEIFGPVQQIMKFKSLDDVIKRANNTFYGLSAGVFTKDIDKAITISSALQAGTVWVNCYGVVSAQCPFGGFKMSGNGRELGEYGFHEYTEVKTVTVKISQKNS
Numbers without * were called inactive; ? = inconclusive; . = no result shown; [ ] = dose if it differs, or a comment. Shown are actives, neighbours in structure and some others; about 10% of the full set was active somewhere. Unless noted, calls come from the whole dose curve; as a rule, active = well fitted curve in the direction sought with a large enough effect; inconclusive = small, poorly fitted or top-dose-only effect, or another doubt; inactive = no such curve, though single readings can be large; an effect the other way counts as inactive or inconclusive. Unless noted, % is set by controls: 0 for no effect and ±100 for the full control effect.

SMILES	aGal spleen mod	PNC assembly inh	12-hLO inh	HPGD inh	GLA inh pH 4.5	ALDH1A1 inh
COC(=O)c1ccc(-c2nc3ccccc3[nH]2)cc1	-4.4%	56.6	4.2%	?	8.5	?
CC(COc1ccc(/C=C/c2ccccc2)cc1)[N+](C)(C)C (stereo not drawn)	0.5%	.	.	?	4.3	-8.2%
Cc1nnc(NC(=O)c2cccc(S(=O)(=O)N3CCOCC3)c2)s1	9.6%	?	1.1%	-9.9%	-3.9	-5.7%
CC(C)c1nnc(NC(=O)Cc2ccccc2[N+](=O)[O-])s1	-6.2%	-0.6	-3.6%	-3.8%	4.3	?
CCOC(=O)c1ccc(N=C2SC(C(=O)NC)CC(=O)N2Cc2ccc(F)cc2)cc1 (stereo not drawn)	3.0%	.	.	.	-7.2	11.6%
O=C(OCc1nnc(-c2ccccc2)o1)c1ccc2c(c1)OCO2	-1.9%	-28.1	-21.2%	7.08µM*	-3.1	-2.2%
O=C(Cc1cccs1)Nc1nnc(SCC(=O)N2CCCCC2)s1	-12.3%	?	2.0%	-19.9%	-8.3	16.4%
Cc1ccc(N2C(=N)/C(=C3/Nc4ccccc4S3)C(c3ccccc3)C2=O)cc1 (stereo not drawn)	-6.3%	?	3.1%	.	6.8	9.46µM*
O=C(N/N=C/c1ccc(OCc2ccccc2)cc1)c1ccncc1	2.3%	.	.	.	8.7	?
CN(C)c1nc(=NCc2ccco2)ss1	-2.8%	.	.	.	-3.0	10µM*
COc1ccc(CN(Cc2cc3ccc(C)cc3[nH]c2=O)Cc2nnnn2C2CCCC2)cc1	16.8%	?	-26.2%	?	-13.2	?
N#Cc1c(NC(=S)NC(=O)C2CCCC2)sc2c1CCCCC2	1.4%	?	-0.5%	.	3.2	10µM*
O=[N+]([O-])c1ccccc1-c1cc(-c2cc(Cl)ccc2O)n[nH]1	1.9%	51.2	-22.0%	11.2µM*	-2.6	-0.3%
COc1ccccc1NC(=O)C1=C(C)Nc2nnnn2C1c1cccc(C)c1 (stereo not drawn)	7.0%	-18.3	-2.2%	?	1.8	14.1µM*
CC1CN=C(N(C(=O)Nc2ccccc2)c2ccc(F)cc2)S1 (stereo not drawn)	-4.2%	-25.6	0.8%	10µM*	-11.0	-6.5%
N#Cc1c(NC(=S)NC(=O)c2ccccc2)sc2c1CCN(CCc1ccccc1)C2	13.1%	?	1.7%	-18.1%	-10.2	17.8µM*
CCOC(=O)c1c(NC(=O)CSc2nnc(-c3ccccc3)o2)sc(C(C)=O)c1C	9.8%	-20.1	-1.9%	17.8µM*	-1.2	?
CCN1CCCC1CNC(=O)C(=O)NCCc1ccc(OC)c(OC)c1 (stereo not drawn)	-1.4%	.	.	.	5.3	-2.2%
CC(C)(C)NC(=O)COC(=O)c1ccc(Cl)cc1O	0.9%	.	.	.	-9.6	8.4%
O=C(N/N=C/c1ccsc1)c1cc(-c2ccncc2)nc2ccccc12	-7.0%	-113.8*	-4.3%	-8.1%	5.7	-8.9%
O=C(c1ccc(Cl)cc1Cl)N1CCC(c2nc3c(nnn3Cc3ccco3)c(=O)[nH]2)CC1	2.5%	?	-18.6%	20µM*	-0.4	1.7%
CCCc1[nH]n(-c2ccc([N+](=O)[O-])cc2)c(=O)c1C=NCCc1ccc(OC)c(OC)c1	-1.1%	.	.	.	0.1	1.78µM*
CCc1ccc(NC(=O)CSc2nnc(Cc3cccn3C)n2-c2ccc(F)cc2)cc1	2.5%	-89.9*	-17.9%	-6.6%	-24.6	?
CN(C)c1ccc(/C=C(\C#N)C(=O)Nc2nc3c(s2)CCN(Cc2ccccc2)C3)cc1	2.4%	-21.0	-1.4%	0.0%	-0.8	?
COc1cc(C2C(C#N)=C(N)Oc3cc(N)ccc32)cc(OC)c1OC (stereo not drawn)	10.4%	-89.3*	6.7%	-17.3%	0.9	3.4%
SMILES	aGal spleen mod	PNC assembly inh	12-hLO inh	HPGD inh	GLA inh pH 4.5	ALDH1A1 inh
CCn1nc(C)c(NS(=O)(=O)c2ccccc2)c1C	-2.4%	-104.7*	4.0%	-7.5%	-3.2	-5.3%
CCN(CC)S(=O)(=O)c1ccc(N2CCOCC2)c(NC(=O)CCC2CCCCC2)c1	7.1%	-13.1	-1.0%	?	2.7	1.58µM*
CCCC[C@@H]1C[C@H]1[C@@H](NP(=O)(c1ccccc1)c1ccccc1)c1ccccc1OC	8.7%	.	1.5%	-12.8%	-2.2	7.5%
CC(C(=O)Nc1nc2ccccc2s1)n1cc([N+](=O)[O-])cn1 (stereo not drawn)	-4.8%	.	.	.	1.0	5.6%
O=C(NCC(F)(F)F)Nc1cccnc1	3.0%	-100.0*	-0.8%	-19.2%	-0.7	7.4%
O=c1cc(-c2ccc(F)cc2F)[nH]c2ccc(F)cc12	-1.6%[119 µM]	.	0.2%[0.00818 µM]	-23.1%	-3.1	-8.6%[120 µM]
N/C(=N\OC(=O)c1ccc(Cl)cc1Cl)c1cccnc1	-4.2%	.	.	.	0.6	?
O=c1c(-c2cccs2)nc2cnc(N3CCNCC3)nc2n1C1CC1	-3.3%	.	.	.	.	?
CC(=O)O[C@@]1(C(C)=O)CCC2C3CC(C)C4=CC(=O)CC[C@@]4(C)C3CC[C@]21C (stereo partly drawn)	16.1%	.	-2.1%	3.9%	1.6	3.6%
O=C1/C(=C/Nc2ccc3c(c2)OCO3)CCc2ccccc21	20.5%	6.8	-25.5%	25.1µM*	-13.1	10µM*
Fc1ccccc1Cn1nnc2c(NCCc3ccccn3)ncnc21	-8.4%	-29.7	0.0%	-15.3%	-2.0	7.94µM*
COc1ccc(C2CC(c3ccccc3)n3nnnc3N2)cc1 (stereo not drawn)	5.2%	-110.7*	2.0%	-7.2%	-0.3	?
Cc1ccc(C2CC2C(=O)NNC(=S)Nc2cccc(C)c2)cc1 (stereo not drawn)	-0.8%	?	?	-25.1%	-1.6	17.8µM*
CC(=O)Nc1ccc(S(=O)(=O)N(C)CC(=O)OCC(=O)N2CCc3ccccc32)cc1	8.7%	-3.3	3.5%	-11.5%	5.3	8.91µM*
CCN1C(=O)NC2=C(C(=O)c3ccccc32)C1c1ccccc1F (stereo not drawn)	5.4%	?	-5.2%	-10.2%	1.0	0.316µM*
COc1ccc(C(=O)N2CCC3(CCCN(c4ccncc4)C3)CC2)cc1	4.3%	.	6.5%	-14.6%	.	12.4%
CCOC(=O)/C(C#N)=C1\CCCN1CC(N)=S	-8.4%	-7.6	-10.7%	?	6.6	20µM*
O=C(NCc1nnc(SCC(=O)N2CCOCC2)o1)c1c(F)cccc1Cl	17.0%	.	.	.	-2.2	?
O=C1C2C3c4ccccc4C(c4ccccc43)C2C(=O)N1Cc1ccccn1 (stereo not drawn)	3.4%	.	.	.	2.8	1.5%
Cc1ccccc1N1CCN(S(=O)(=O)CC23CCC(CC2NC(=O)C(N)CCS(C)(=O)=O)C3(C)C)CC1 (stereo not drawn)	5.3%	.	.	.	.	.
CN(C(=O)COc1cc(=O)n(C)c2ccccc12)c1ccc(Br)cc1	5.7%	-21.9	-8.1%	-10.3%	0.3	22.4µM*
O=C(COC(=O)c1ccc2ccccc2n1)Nc1ncc(C(F)(F)F)cc1Cl	-3.3%	-1.2	-0.1%	-4.4%	-5.8	11.5%
CCOC(=O)N1CCN(C(=O)CS(=O)Cc2nc(-c3cccc(C)c3)oc2C)CC1 (stereo not drawn)	-5.2%	-28.3	1.8%	-4.0%	-4.0	?
Nc1cc(=O)nc(SCC(=O)Nc2ccccc2)n1-c1ccccc1	-1.9%	24.1	-1.3%	-14.1%	1.7	5.0%
